hgDAF12 agonist – hgDAF-12 agonism, primary luciferase screen; activation, % at 6.8 µM; 1.8% of 370,000 active; HEK293 GAL4-hgDAF12 UAS-luciferase reporter, agonist luminescence; normalized to butyrate control;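 active = activation above a cutoff set at the mean of all screened compounds plus 3 SD, cut at about 10% in these data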;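 note: 0% = DMSO wells and 100% = sodium butyrate wells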
DAX1 inh-1 – inhibits human nuclear receptor DAX1; AID 504766; 0.99% of 340,000 active; inhibition, % at 6.75 µM; P51843; HEK293 Gal4-DAX1 luciferase reporter, luminescence;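 active = inhibition above the mean over all tested compounds plus 3 SD, cut at about 4.2% in these data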;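 note: 0% = DAX1-transfected cells with DMSO and 100% = empty-vector control cells with DMSO; inhibition shows as a rise in luminescence from relieved DAX1 repression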
Target sequence (P51843 207-470 limits assumed): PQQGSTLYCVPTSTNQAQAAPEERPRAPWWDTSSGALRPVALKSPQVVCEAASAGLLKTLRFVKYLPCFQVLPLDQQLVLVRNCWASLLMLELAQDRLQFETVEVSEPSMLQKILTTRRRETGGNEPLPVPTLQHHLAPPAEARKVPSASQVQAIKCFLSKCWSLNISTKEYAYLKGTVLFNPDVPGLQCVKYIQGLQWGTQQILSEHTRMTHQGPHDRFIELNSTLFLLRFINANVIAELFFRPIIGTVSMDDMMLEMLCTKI
DAX1 inh-2 – DAX1 (NR0B1) inhibition, primary screen | HEK293T StAR-luciferase reporter, SF-1/DAX-1 repression relief | inhibition, % at 6.8 µM | 1.1% of 370,000 active | AID 652010;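 active = inhibition above the mean over all tested compounds plus 3 SD, cut at about 3.6% in these data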;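 note: 0% = DAX-1 cells with DMSO and 100% = cells lacking DAX-1 with DMSO; higher inhibition means more luminescence from relief of DAX-1 repression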
hcDAF-12 act – activators of H. contortus DAF-12 nuclear receptor; HEK293 hcDAF-12 lit1-tk-luc reporter, luminescence; 0% DMSO, 100% Δ7-dafachronic acid; activation, % at 6.8 µM; AID 652067; 1.4% of 370,000 active;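 active = activation above the mean of all tested compounds plus 3 SD, cut at about 5.5% in these data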;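 note: 100% = response to 3 µM Δ7-dafachronic acid high control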
ssDAF12 agonist – activates DAF-12 receptor from parasite S. stercoralis; HEK293 ssDAF-12/GRIP1 lit1-tk-luc reporter, luminescence; % of 3 µM dafachronic acid response; activation, % at 6.8 µM; 1% of 370,000 active; AID 652126;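 active = activation above the mean over all tested compounds plus 3 SD, cut at about 0.9% in these data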;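 note: 0% = DMSO-only wells and 100% = 3 µM delta7-dafachronic acid wells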
hgDAF12 conf – hgDAF-12 agonism, confirmation assay | shares compounds with hgDAF12 agonist | HEK293 GAL4-hgDAF12 luciferase reporter, agonist mode; percent of butyrate response | activation, % at 6.8 µM | 80% of 3,300 active | AID 743050;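 active = mean activation over triplicate wells above the hit cutoff derived from the earlier primary screen, cut at about 11% in these data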;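 note: 0% = DMSO low control and 100% = 2 mM sodium butyrate high control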
LXRb DAF12 ctr – counter-screen for DAF-12 agonists: agonists of human LXR-beta. shares compounds with hgDAF12 agonist. HEK293 Gal4-LXR luciferase reporter, 24 h. activation, % at 6.8 µM. 3,300 tested, under 10 active. AID 743051;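 active = mean activation of the triplicate above a set limit carried over from the primary screen, none filed active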
* = called active by the depositor; · = no result given. This is a sample that favours compounds with a hit; in the whole collection about 4.1% have one here.

SMILES	hgDAF12 agonist	DAX1 inh-1	DAX1 inh-2	hcDAF-12 act	ssDAF12 agonist	hgDAF12 conf	LXRb DAF12 ctr
Cc1cc(/C=N/NC(=O)c2ccccc2F)c(C)n1-c1ccccc1	14*	3	3	4	1	17*	1
Cc1ccccc1NC(=O)Nc1nc(C2CCC(=O)N2)cs1 (configuration not stated)	-4	·	-1	-2	-1	·	·
COC(=O)c1c(-c2ccc(OC)cc2)c2c(c3c4cc(F)ccc4n(S(=O)(=O)c4ccc(C)cc4)c13)C(=O)N(C)C2	-1	·	1	0	-1	·	·
O=C(N/N=C\c1ccccn1)c1cccc(C(=O)N/N=C\c2ccccn2)n1	1	1	0	1	-1	·	·
O=C(Nc1ccc(N2CCOCC2)cc1)c1nc2ccccc2s1	18*	2	4.3*	4	0	15*	1
Nc1nc2ccccc2n1C(=O)c1cccs1	15*	1	3	5	1.0*	13*	1
O=Cc1c(OCc2ccccc2)ccc2ccccc12	14*	0	2	2	0.9*	9	0
O=C(N[C@H](C(=O)N1CCC[C@H]1C(=O)NCc1ccccc1)C1CCCCC1)c1ccc(Cl)c(Cl)c1	1	·	0	-1	-1	·	·
O=C(CSc1cccc[n+]1[O-])Nc1cc2c(cc1Cl)C(=O)c1ccccc1C2=O	15*	1	1	5	1.1*	13*	1
CC(OC(=O)c1ccc2c(c1)OCO2)C(=O)NC1CCCCC1 (configuration not stated)	-3	1	0	2	-2	·	·
COc1ccc2nc(N3C(=O)C(O)=C(C(=O)c4ccco4)C3c3ccc(C)o3)sc2c1 (configuration not stated)	6	2	1	1	0	·	·
O=C(Nc1ccccc1)O/N=C(\c1ccccc1)c1ccccn1	16*	0	1	0	-1	2	0
O=C(NCc1ccco1)C1CCCN(S(=O)(=O)c2ccccc2[N+](=O)[O-])C1 (configuration not stated)	-2	·	0	-2	0	·	·
Nc1ccn([C@@H]2O[C@H](C(=O)N[C@H](Cc3ccccc3)C(=O)N3CCN(CC(=O)N4CCCC4)CC3)[C@@H](O)[C@H]2O)c(=O)n1	-2	·	-1	0	-1	·	·
CN(C)c1ccc(C=Cc2ccnc3ccccc23)cc1N	17*	·	1	2	-1	10	0
CCC(/C=N/NC(=O)c1ccccc1F)CC	18*	5.3*	2	1	-1	1	0
O=C(NCCN1CCOCC1)c1cc(-c2ccccc2)on1	24*	2	0	2	0	23*	0
CN1C2=N[C@H](c3ccccc3Br)CC(=O)N2/C(=C\c2ccccc2)[C@@H]1c1ccccc1	-2	·	·	2	-1	·	·
COc1ccccc1Cc1c(-c2ccc(Cl)cc2)nc2ccc(C)cn12	14*	·	3	6.1*	1.2*	15*	1
CCCCNC(=O)C[C@H]1C[C@@]2(C(=O)OC)C(=C[C@H](C3CCCC3)O[C@@H]2C)N(Cc2ccc(Cl)cc2Cl)C1=O	-4	·	-1	-1	-1	·	·
CN(c1ccccc1)S(=O)(=O)c1cccc(NC(=O)c2cc3ccccc3oc2=O)c1	16*	2	2	5	1	10	0
CC(C)c1ccc(NC(=O)COC(=O)[C@@H]2CCCN2C(=O)c2cccs2)cc1	2	2	1	1	-1	·	·
COc1ccc(-c2nnc(-c3cc4ccccc4oc3=O)o2)cc1	2	0	1	1	-1	·	·
Cc1cc(C)cc(N2Cc3ccccc3C2)c1	-3	0	1	0	-1	·	·
O=C(N/N=C\c1ccccn1)c1ccccc1O	15*	1	0	0	0	3	0
COc1cccc(-c2cc(C(=O)Nc3cccnc3)no2)c1	15*	0	1	1	0	21*	0
Cc1ccccc1C(=O)NCC(=O)c1ccccc1	13*	·	2	5	0	11*	0
CCN(CC)S(=O)(=O)c1ccc(N2CCN(C)CC2)c(NC(=O)CN2C(=O)NC3(CCCCC3)C2=O)c1	1	-1	0	-1	-1	·	·
